# Pol eta inh – qHTS for Inhibitors of Polymerase Eta. recombinant Pol eta, fluorescent DNA replication assay. DNA polymerase eta (Homo sapiens), Q9Y253. AID 588591, 2011. hit rate 1.2% among 390,000. Potency, µM (top dose mostly 114 µM), most hits filed as inhibitors
#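 Pol eta at 10 nM preincubated with compounds 15 min at room temperature; reaction started with fluorescent substrate (50 nM final) and read kinetically at 0 and 10 min.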
# WRN helicase inh – qHTS for Inhibitors of WRN Helicase; WRN helicase unwinding, fluorescent forked duplex, kinetic; Potency, µM (titrated, usually from 114 µM), actives largely listed as inhibitors; hit rate 0.46% among 360,000; AID 651768, 2012; also: nearly all actives have a fitted effect of over 55% in size
#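 Primary qHTS, 1536-well format. 20 nM WRN + compound, 15 min RT; start with 100 nM forked fluorophore/quencher duplex, 2 mM ATP (final); kinetic read ex 525/em 598 nm.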
# POLK inh – qHTS for Inhibitors of Polymerase Kappa | AID 588579, 2011 | hit rate 0.53% among 400,000 | purified Pol kappa, fluorescent DNA synthesis assay, 10 min | Potency, µM (series often up to 107 µM), hits mostly inhibitors
#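 50 nM final substrate added after 15 min RT preincubation of 10 nM Pol kappa with compound; fluorescence read at 0 and 10 min.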
# POLB inh – qHTS Assay for Inhibitors of DNA Polymerase Beta; P06746; Pol beta primer extension/strand displacement, fluorescence kinetic; Potency, µM (series often up to 114 µM), usual class: inhibitors; hit rate 1.3% among 340,000
#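 Human Pol beta at 10 nM; strand-displacement substrate 50 nM final. Compound exposure 15 min at room temperature before start, reaction 10 min at room temperature.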
# FEN1 inh – qHTS Assay for the Inhibitors of Human Flap endonuclease 1 (FEN1). P39748. Recombinant FEN1 flap cleavage, fluorescence, 15 min. Potency, µM (series often up to 114 µM), actives largely listed as inhibitors. hit rate 0.35% among 390,000; also: nearly all actives have a fitted effect of over 65% in size
# Target sequence (P39748 whole entry, looked up): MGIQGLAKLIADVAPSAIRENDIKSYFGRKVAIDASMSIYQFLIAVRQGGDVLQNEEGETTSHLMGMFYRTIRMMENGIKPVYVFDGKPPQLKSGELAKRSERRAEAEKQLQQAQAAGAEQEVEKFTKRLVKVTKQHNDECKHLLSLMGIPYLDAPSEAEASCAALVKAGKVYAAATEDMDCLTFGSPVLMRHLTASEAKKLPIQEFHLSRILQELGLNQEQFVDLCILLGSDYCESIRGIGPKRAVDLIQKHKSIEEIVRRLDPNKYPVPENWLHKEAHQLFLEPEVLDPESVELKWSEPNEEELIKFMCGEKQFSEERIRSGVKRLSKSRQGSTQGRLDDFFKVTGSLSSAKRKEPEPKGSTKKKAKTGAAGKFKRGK
#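 Recombinant FEN1 (10 nM) was preincubated with pin-transferred compounds for 15 min at room temperature, then flap DNA substrate (50 nM final) was added. Plates were read at 0 and 15 min, and normalized concentration–response data were fitted to a four-parameter Hill equation.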
# POLI inh – qHTS for Inhibitors of Polymerase Iota. AID 588590, 2011. Potency, µM (doses to about 115 µM), actives largely listed as inhibitors. hit rate 1% among 390,000. DNA polymerase iota (Homo sapiens), Q9UNA4. Pol iota fluorescent replication assay, 10 min
#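 Fluorescent replication assay read twice, at 0 min and 10 min after adding 50 nM (final) substrate. Enzyme (10 nM) and compounds were first incubated 15 min at room temperature; enzyme-free buffer wells were negative controls.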
# A number is an active result; - = inactive; ? = inconclusive; . = not tested or not shown; [ ] = remark or other dose. An excerpt weighted towards active compounds, which were near 2.4% of everything screened. Calls follow the shape of the dose curve; as a rule, active = well fitted curve in the direction sought with a large enough effect; inconclusive = small, poorly fitted or top-dose-only effect, or another doubt; inactive = no such curve, though single readings can be large; an effect the other way counts as inactive or inconclusive.
SMILES,Pol eta inh,WRN helicase inh,POLK inh,POLB inh,FEN1 inh,POLI inh
CCOC(=O)c1c(-c2ccccc2)oc2ccc(N(C(C)=O)S(=O)(=O)c3ccc(CC)cc3)cc12,-,.,-,-,-,-
CNC(=O)COc1ccc(Nc2nnc(-c3ccc(C)c(S(N)(=O)=O)c3)c3ccccc23)cc1,40µM,-[11.6 µM],-,-,-,-
NC(=O)c1ccsc1NC(=O)COC(=O)c1ccc(Cl)c(N)c1,22µM,-[11.6 µM],-,.,-,?
NS(=O)(=O)c1ccc(NC(=O)Cc2cccs2)cc1,-,-,-,-,-,-
Nc1ccc(/C=C/c2ccnc3ccccc23)c(N)c1,.,.,-,.,?,-
CCCCNC(=O)CCC1N=C2c3ccccc3N=C(SCC(=O)NCCc3ccc(OC)c(OC)c3)N2C1=O (stereo not drawn),-,.,-,-,-,-
CCc1ccc(CNc2ccc3c(c2)ncn3CC)cc1,-,-,-,-,-,-
COc1cccc(-c2nc(SCC(=O)NCC3CCCO3)c(-c3ccc(Cl)cc3)[nH]2)c1 (stereo not drawn),-,.,-,-,-,-
Cc1sc2ccccc2[n+]1CCC[n+]1c(C)sc2ccccc21,.,.,-,.,-,?
CCC(C(=O)O)n1c(C(F)(F)F)nc2ccccc21 (stereo not drawn),-,-,-,-,-,-
O=c1[nH][nH]c(C(F)(F)F)c1C=Nc1cccc(Cl)c1,-,-,-,-,-,-
CCCCCCCC/C=C\CCCCCCCC(=O)N[C@@H](CO)Cc1ccc(O)cc1,.,.,-[19.4 µM],.,.,.
COc1cc2c(NC3CCN(C)CC3)nc(N3CCCN(C)CC3)nc2cc1OCCCCN,.,.,79.4µM,.,10µM,20µM
CN1CCc2c(sc(NC(=O)CSc3ccc(F)cc3)c2-c2nc3ccccc3s2)C1,-,.,-,-,-,-
COc1ccc(-c2cc(C(C)=O)c(C)n2CCC(=O)NCc2ccc(F)cc2)cc1,-,.,-,-,-,-
CC1CCN(C(=O)c2cccc(NC(=O)c3nsc4ccccc34)c2)CC1,-,.,-,-,-,-
CCOC(=O)/C=C1/N(C)c2ccccc2C1(C)C,-,-,-,-,-,-
Cc1cc(/C=C2/C(=O)NN(c3ccccc3)C2=O)c(C)n1-c1cccc(O)c1,?,-[11.6 µM],-,?,-,56µM
CCCc1cc(C(=O)Nc2c(C)nn(Cc3c(Cl)cccc3Cl)c2C)no1,-,.,-,-,-,-
CCOc1cc(/C=C2/SC(=S)N(Cc3ccccc3)C2=O)ccc1O,?,35.5µM,-,?,-,?
CCCCC(Sc1nc2cc3c(cc2c(=O)n1CCCC(=O)NCc1ccc(OC)cc1)OCO3)C(=O)OCC (stereo not drawn),-,.,-,-,-,-
COc1cc(/C=C2\COC/C(=C\c3cc(OC)c(OC)c(OC)c3)C2=O)cc(OC)c1OC,?,-,-,-,-,11.2µM
CCOc1cc(/C=C2\SC(=S)N(NS(=O)(=O)c3ccc(C)cc3)C2=O)ccc1O,?,50µM,?,.,-,?
CSCc1c(C(=O)OCC(=O)c2ccc[nH]2)oc2ccccc12,?,-[11.6 µM],?,.,-,50.1µM
O=C(O)C1CCCN1S(=O)(=O)c1ccc2ccccc2c1 (stereo not drawn),-,-,-,-,-,-
SMILES,Pol eta inh,WRN helicase inh,POLK inh,POLB inh,FEN1 inh,POLI inh
O/N=C(/C[n+]1ccsc1)c1ccc(I)cc1,.,.,-,.,-,-
CCC1=NN2C(=N)/C(=C\c3cccn3-c3ccc(C)cc3C)C(=O)N=C2S1,50µM,-,-,40µM,?,?
Cc1cccc(-c2nc3c4ccccc4nc(NCc4ccccc4Cl)n3n2)c1,-,.,-,-,-,-
O=C(Cc1cccs1)Nc1nnc(-c2ccccc2)s1,-,-,-,-,-,-
Cc1cccc(S(=O)(=O)c2c(N)n(Cc3ccco3)c3nc4ccccc4nc23)c1,?,?,-,-,-,?
COc1ccc(N2CCN(C(c3ccc(C)cc3)c3nnnn3C(C)(C)C)CC2)cc1 (stereo not drawn),.,.,-,.,-,-
O=C(N/N=C/c1ccc(OC(=O)c2cccs2)cc1)c1cccc(F)c1,-,-,-,8.9µM,-,-
CCOC(=O)c1cc(C)n(CC2CCC(C(=O)Nc3cccc(C)c3)CC2)c1C (stereo not drawn),-,.,-,-,-,-
COc1cc(-c2noc(-c3ccc(NCc4cccnc4)c([N+](=O)[O-])c3)n2)cc(OC)c1OC,-,.,-,45µM,-,-
Cc1cccc(N2CCn3c2nc2c3c(=O)n(CCCc3ccccc3)c(=O)n2C)c1,-,.,-,89.1µM,-,-
COc1ccccc1NS(=O)(=O)c1ccc(C(=O)OCC(=O)NCc2ccco2)cc1,?,-,-,15.8µM,-,?
CCOc1ccc2oc(C(=O)Nc3nccs3)c(C)c2c1,22µM,-[11.6 µM],-,.,-,-
O=c1[nH]n2c(=O)c3c([nH]c2c1N=Nc1cccc(C(F)(F)F)c1)CCCC3,?,-,-,18µM,?,-
O=[N+]([O-])c1ccccc1/C=C/C=N/n1c(-c2ccco2)n[nH]c1=S,-,-,-,-,-,-
COc1cc2ccc(=O)oc2cc1OCC(O)C(C)(C)O (stereo not drawn),-,-,?,35.5µM,-,?
CCOC(=O)CC(=O)CSc1nc(-c2ccccc2)cc(-c2ccccc2)c1C#N,-,-,-,-,-,-
CCN(CC)CCCC(C)Nc1c2ccc(Cl)cc2nc2ccc(OC)cc12 (stereo not drawn),?,.,8.91µM,15.8µM,10.6µM,7.94µM
CN(CC(=O)Nc1ccc(Cl)c(C(F)(F)F)c1)C(=O)Cn1cc([N+](=O)[O-])ccc1=O,79µM,-[11.6 µM],-,.,-,-
CCOc1ccc(N=Nc2c(=O)[nH]n3c(=O)cc(C)[nH]c23)cc1,-,-,-,-,-,-
Cc1cccc(C(=O)OCc2cc(=O)n3nc(-c4cccs4)sc3n2)c1,?,.,?,20µM,-,89µM
O=C1c2cccc(O)c2C(=O)c2c(O)cccc21,.,.,-,-,.,.
O=c1c(S(=O)(=O)c2ccc(Cl)cc2)cn(Cc2ccc(F)cc2)c2ccc(F)cc12,-,.,?,-,-,79µM
COc1ccc(CN2CCSc3sccc3C2=O)cc1,-,-,-,79µM,-,-
Cc1ccccc1C(=O)OCC(=O)NCc1ccco1,?,?,-,.,-,50.1µM
N#Cc1cc([N+](=O)[O-])c2sc(C(N)=O)[n+]([O-])c2c1,.,.,-,.,.,.

# From PubChem
